# Screens deposited in PubChem by several laboratories.
# CYP2C19 activ: human CYP2C19 activators, primary screen, biochemical, luminescence; recombinant CYP2C19, luciferin-H EGE luminescence; active compounds read high; 0 = fully inhibited enzyme, 1 = untreated enzyme; activation factor at 5 µM; Cytochrome P450 2C19 (Homo sapiens), P33261; 96,000 tested, under 10 active;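 active = activation factor of at least 2 at 5 µM in the primary screen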;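 note: 0 = wells with 2.5 mM tranylcypromine and 1 = vehicle-only wells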
# CYP2C9 activ: human CYP2C9 activators, primary screen, biochemical, luminescence. Cytochrome P450 2C9 (Homo sapiens), P11712. recombinant CYP2C9, luciferin-H conversion; active compounds read high; factor 1 = untreated enzyme, 0 = blocked. activation factor at 5 µM. 96,000 tested, 1.4% active;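 active = activation factor of 2 or more for CYP2C9 at a 5 µM dose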;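 note: 0 = sulfaphenazole-blocked wells and 1 = vehicle-only wells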
# Target sequence (P11712 whole entry, looked up): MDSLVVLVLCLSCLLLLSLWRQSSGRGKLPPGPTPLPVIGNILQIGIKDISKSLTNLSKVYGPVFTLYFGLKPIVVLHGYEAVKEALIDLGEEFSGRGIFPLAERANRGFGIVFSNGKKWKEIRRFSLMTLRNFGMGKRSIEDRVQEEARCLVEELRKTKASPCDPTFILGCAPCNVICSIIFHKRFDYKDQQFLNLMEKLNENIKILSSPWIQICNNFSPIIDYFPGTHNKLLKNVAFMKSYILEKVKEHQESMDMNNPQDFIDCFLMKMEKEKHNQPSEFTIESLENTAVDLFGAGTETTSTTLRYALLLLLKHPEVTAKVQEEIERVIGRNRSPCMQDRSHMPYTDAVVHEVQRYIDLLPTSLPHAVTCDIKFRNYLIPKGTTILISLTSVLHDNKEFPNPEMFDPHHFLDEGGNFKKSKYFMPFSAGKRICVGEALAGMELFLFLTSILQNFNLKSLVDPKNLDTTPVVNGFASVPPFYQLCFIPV
# CYP2C9 inhib: blockers of cytochrome P450 2C9 activity – biochemical, luminescence, ADME assay, primary screen; P11712; CYP2C9 Supersomes, luciferin-H conversion; inhibition, % at 5 µM; 96,000 tested, 20% active; AID 777, 2007;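 active = blocking of liver enzyme CYP2C9 beyond about 50% at 5 µM, limit read from the data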
# F-actin modifier: modifiers of F-actin cytoskeleton organization, primary screen, imaging, HUVEC, phalloidin staining, high-content imaging; HUVEC TNFa F-actin phalloidin imaging; inhibition, % at 2 µM; 91,000 tested, 0.18% active; AID 836, 2007;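 active = inhibition above the batch mean plus 3 SD and confirmed as a hit by visual image inspection, cut at about 30% in these data, passing the limit was not always enough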
# E-sel TNF inh: E-selectin induction blockers in HUVEC – imaging, immunofluorescence, high content, primary screen; HUVEC TNFa-induced E-selectin immunofluorescence; inhibition, % at 2 µM; 120,000 tested, 0.71% active; AID 1246, 2008;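 active = inhibition above the batch mean plus 3 SD, and confirmed as a hit on visual image review, cut at about 43% in these data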;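 note: 0% = TNF-stimulated DMSO wells and 100% = unstimulated control wells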
# CYP2C19 inh: blockers of cytochrome P450 2C19 activity – biochemical, luminescence, ADME assay, primary screen | P33261 | CYP2C19 Supersomes, luciferin-H EGE luminescence, 30 min | inhibition, % at 5 µM | 96,000 tested, 21% active;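 active = CYP2C19 inhibition above a set limit at 5 µM in the primary screen, cut at about 50% in these data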;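 note: plate controls were negative control wells for no effect and 2.5 mM tranylcypromine positive control for full effect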
# An asterisk follows results filed as active; ? = inconclusive; . = no result shown. Only some compounds are listed: those with a hit (about 22% of all), similar ones and a draw of the others.
SMILES,CYP2C19 activ,CYP2C9 activ,CYP2C9 inhib,F-actin modifier,E-sel TNF inh,CYP2C19 inh
COc1ccccc1NC(=O)c1cc(Br)ccc1Cl,.,.,.,.,15,.
COc1ccc(OCC(=O)N/N=C/C2CC=CCC2)cc1 (configuration not stated),.,.,.,.,-6,.
Cc1ccc2cc(CN(CCN3CCOCC3)Cc3nnnn3Cc3ccco3)c(=O)[nH]c2c1C,0.6,0.3,69*,7,-29,38
CCSC1=C(C#N)C(c2cccc(O)c2)CC(=O)N1 (configuration not stated),0.9,1,-2,4,-2,11
O=C(Nc1ccc(Cl)cc1)N1CCSCC1,0.4,0.9,13,0,-8,60*
O=C(CN1CCOCC1)Nc1cccc(C(=O)Nc2cccc(C(F)(F)F)c2)c1,0.8,0.5,52*,-2,-18,25
CCCCC(=O)Nc1cccc2c1C(=O)N(c1ccccc1)C2=O,0.5,0.3,67*,.,13,51*
CCOC(=O)c1cc(C(=O)c2cccs2)n2ccc(C(C)=O)cc12,1,0.9,13,-6,10,-3
CCCc1[nH]nc2c1C(c1ccc(O)c(OC)c1)C(C#N)=C(N)O2 (configuration not stated),0.4,0.8,24,-6,?,60*
CCCCn1nnnc1SCC(=O)Nc1cccc(C)n1,0.3,0.8,20,6,-16,65*
Cc1ccc(C)c(OCCOCCN2CCOCC2)c1,0.7,1.2,-15,.,-19,29
CCCN(CC1CC1)C(=O)COC(=O)c1[nH]c(C)c(C(=O)OCC)c1C,0.4,0.6,44,11,-2,60*
CC1Cc2ccccc2N1S(=O)(=O)c1cccs1 (configuration not stated),0.2,1,4,4,.,81*
O=C(N/N=C/c1c[nH]c2ccc(Br)cc12)c1ccn(Cc2ccc(Cl)cc2Cl)n1,0.9,0.7,35,1,-21,14
Cc1cc2cc3c(cc2nc1SCC(=O)OC(C)C)OCO3,1,1,-3,0,.,-1
COC(=O)c1cccc(NC(=O)CN2CCOCC2)c1,0.9,0.7,26,-7,-13,12
O=[N+]([O-])c1ccc(O)c(/C=N/Nc2ccc(Cl)nn2)c1,1,0.6,44,25,100*,-2
COc1ccccc1NC(=O)CN(C)S(=O)(=O)c1ccc2c(c1)CCC(=O)N2,0.7,1,1,-7,11,30
Cc1ccc(Cl)cc1N1CCN(C(=O)c2ccc(NS(=O)(=O)c3c(C)noc3C)cc2)CC1,0.9,0,100*,32,-5,15
O=C(c1ccco1)N1CCN(CC(O)Cn2c3ccccc3c3ccccc32)CC1 (configuration not stated),0.2,0.1,88*,-6,16,83*
COc1ccc(CC2(CO)CCN(Cc3cccnc3)CC2)cc1,.,.,.,.,10,.
O=C(Cc1ccccc1)NNC(=O)c1ccc(NC(=O)c2ccccc2)cc1,.,.,.,.,-12,.
CCOC(=O)C1CCCN(Cc2sccc2C)C1 (configuration not stated),0.5,1,4,.,3,48
O=C1NCCN1C(=O)N(c1ccccc1)c1ccccc1,1,1,-1,-5,0,4
COC(=O)c1cc2c(-c3ccccc3)c(C)c3ccccn3c-2c1C(=O)OC,0.3,0.1,88*,-2,0,67*
SMILES,CYP2C19 activ,CYP2C9 activ,CYP2C9 inhib,F-actin modifier,E-sel TNF inh,CYP2C19 inh
COc1cccc(NCc2cc3c(C(C)(C)C)nn(-c4ccccc4)c3[nH]c2=O)c1,0.7,0.2,82*,11,.,28
CC(=O)NCCOC(=O)Nc1ccncc1,0.8,0.4,62*,-5,32,22
CSc1ccccc1NC(=O)COc1ccc(Cl)cc1Cl,.,.,.,.,6,.
COc1ccc(C(=O)NCC(=O)NCC(=O)OCC(=O)C(C)(C)C)cc1,.,.,.,.,3,.
O=C(c1ccc(Oc2ccccc2)cc1)c1nc2c(n1O)CCCC2,0.8,0.3,67*,.,-1,16
O=C(NCc1ccc2c(c1)OCO2)C1CCN(S(=O)(=O)c2ccc(Br)s2)CC1,0.4,0.5,46,-1,-8,65*
O=C(NCc1ccccc1)C(c1ccccc1)N(Cc1cccs1)C(=O)c1cnccn1 (configuration not stated),0.4,0.7,25,15,0,62*
COC(=O)c1sc2ccccc2c1-n1cccc1C(=O)C(=O)Nc1ccccc1,0.8,0,100*,1,-17,24
Clc1ccc2c(c1)c1ccccc1n2CN1CCOCC1,0.3,0.5,49,2,-10,72*
Cc1nc(CS(=O)(=O)c2ccccc2)cc(Sc2ccccc2Cl)n1,0.5,0.5,49,-36,-1,47
CCn1c(CCNC(=O)c2ccccc2Cl)n[nH]c1=S,1,0.9,8,-10,3,2
NC(=O)C1CCN(C(=O)c2cc3n(n2)C(C(F)(F)F)CC(c2ccco2)N3)CC1 (configuration not stated),1.2,1.1,-8,18,.,-19
C1CCN(c2nc(N3CCCC3)nc(N3CCNCC3)n2)C1,0.9,1,-2,.,-9,13
Cc1cc(C)c(C#N)c(SCC(=O)Nc2ccc(S(=O)(=O)Nc3onc(C)c3C)cc2)n1,1,0.7,27,.,19,2
C=CCNc1nc(N2CCOCC2)c(C#N)c2c1CN(C)CC2,0.9,0.6,40,-26,.,14
O=C(Nc1nc(-c2ccc(S(=O)(=O)N3CCOCC3)cc2)cs1)c1ccccc1,0.9,0.5,48,-24,8,9
c1ccc(-c2nnc3sc(-c4csc5c4CCCC5)nn23)cc1,0.9,1,-4,.,.,9
CNC(=O)Cc1csc2ccc(Cl)cc12,0.8,1.5,-49,1,-31,20
COC(=O)C1=C(C)C(c2ccc(OC)cc2)NC(=S)N1 (configuration not stated),0.7,0.9,13,6,8,31
O=C(c1cc(-c2ccncc2)nc2ccc(Cl)cc12)N1CCN(C(=O)C2CCCO2)CC1 (configuration not stated),0.5,0.3,74*,-2,-16,47
COc1ccc(S(=O)(=O)N2CCSC2c2ccc(OC)c(OC)c2)cc1 (configuration not stated),0.4,2*,-96,.,-47,63*
COc1ccc(CNc2oc(COc3ccc(Cl)cc3)nc2C#N)cc1,0.7,0.7,29,-2,.,31
CCOCCCNS(=O)(=O)c1ccc(-n2cnnn2)c(OC)c1,0.1,1.3,-34,11,19,89*
